# In PubChem BioAssay AID371 (SRMLSC, 2006):
# Screen size: about 3,300 compounds; about 280 (8.5%) were called active.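 The calls were made as follows: active = mean growth inhibition over the two runs of 50% or more; inactive = mean growth inhibition under 50%.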 For the sample, actives were picked, then their nearest neighbours and some compounds at random.
# Assay: A549 NSCLC cell proliferation inhibitors – ATP luminescence, human non-small cell lung line, primary screen (AID 371);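 also: compound exposure lasted 72 h before the ATP read; 0% = untreated cell signal and 100% = no luminescence left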
# Conditions: at 10 µM, hits give high values
row,Compound,growth inhibition
1,COc1ccc2c(c1OC)C(=O)N1c3ccccc3C(=O)N(c3ccccc3)C21 (centres undefined),36.5% (inactive)
2,CCOc1cccc(-c2nnc3sc(-c4cccs4)nn23)c1,2.48% (inactive)
3,O=c1[nH]c(CN2CCCCC2)nc2c1C1(CCCC1)Cc1ccccc1-2,2.71% (inactive)
4,CN1Cc2c(N3CCOCC3)nc(SCc3ccccc3)c(C#N)c2CC1(C)C,45.5% (inactive)
5,CN(C)c1ccc(O)c2c1CC1CC3[C@@H](N(C)C)C(=O)C(C(N)=O)=C(O)[C@]3(O)C(=O)C1=C2O (some centres undefined),59.9% (active)
6,CC(C)COc1ccc(C(=O)OCCN2CCOCC2)c(O)c1,12.1% (inactive)
7,CCOC(=O)CC1=C(C(=O)OCC)C(c2cc(OC)c(OC)cc2OC)C(C#N)=C(N)O1 (centres undefined),-5.45% (inactive)
8,Cc1csc2nc(CSc3nc4ccccc4o3)cn12,29.3% (inactive)
9,COc1ccc(C2N3CC4(C)CN2CC(C)(C3)C4O)cc1OC (centres undefined),0.13% (inactive)
10,CCOC(=O)c1ccc(N2C(=O)CC(Sc3nnc(C)s3)C2=O)cc1 (centres undefined),-4.68% (inactive)
11,Cc1nc(NS(=O)(=O)c2ccccc2)sc1NC(=O)OC(C)C,3.58% (inactive)
12,OCCN1CCN(CCCN2c3ccccc3Sc3ccc(Cl)cc32)CC1,90.6% (active)
13,Cc1cc(=O)n(CCC(=O)O)c2ccccc12,0.16% (inactive)
14,C=C(C)CN1CCN(c2c(CCC#N)c(C)c(C#N)c3nc4ccccc4n23)CC1,25.9% (inactive)
15,CCN(CC)C(=O)COn1c(SCC(=O)N(CC)CC)nc2ccccc2c1=O,-4.27% (inactive)
16,COc1cccc(C2=CC(c3ccccc3)n3ncnc3N2)c1 (centres undefined),11.9% (inactive)
17,CCOC(=O)c1cnc(SC2CC(=O)N(c3cccc(OC)c3)C2=O)nc1N (centres undefined),-4.72% (inactive)
18,CCc1cccc(CC)c1N(COC)C(=O)Cn1nnc2ccccc21,-7.86% (inactive)
19,O=C(Nc1cccnc1)c1cccnc1,-4.29% (inactive)
20,CCCCC(C(=O)O)C(C)CC(=O)Nc1cccc(C(=O)O)c1 (centres undefined),-1.54% (inactive)
21,COc1ccc(OC)c(NS(=O)(=O)c2ccc(N3CCCC3=O)cc2)c1,62.5% (active)
22,COc1cccc(-c2nnc3sc(-c4ccccc4)nn23)c1,8.34% (inactive)
23,CN(CCCCCNC(=O)/C=N/O)Cc1ccccc1,-0.65% (inactive)
24,O=C(O)CCCCCN1C(=O)CCC1=O,-0.47% (inactive)
25,N#CCc1nc2c3c4c(sc3ncn2n1)CCCC4,9.82% (inactive)
26,Cn1ccnc1SCCC#N,-0.21% (inactive)

row,Compound,growth inhibition
1,CCOC(=O)C1=C(C)NC(C)=C(C(=O)OC)C1c1cccc([N+](=O)[O-])c1 (centres undefined),52.7% (active)
2,c1ccc(CN2CCN(c3ncnc4c3[nH]c3ccccc34)CC2)cc1,63% (active)
3,CN1CC2(C)CN(C(c3ccccc3)c3ccccc3)CC(C)(C1)C2O (centres undefined),6.36% (inactive)
4,C=CCOC(=O)C1=C(C)NC(SCC(=O)Nc2ccc(C)c(Cl)c2)=C(C#N)C1c1ccco1 (centres undefined),84.2% (active)
5,CCCSc1nc(O)c(C2OC(=O)c3c2ccc(OC)c3OC)c(=O)n1C (centres undefined),3.43% (inactive)
6,CCCOc1ccc(C(C)=O)cc1CSCCC#N,8.19% (inactive)
7,COc1cc(C2NC(=O)NC(C)=C2C(=O)Nc2cccc(C)c2C)cc(OC)c1OC (centres undefined),0.87% (inactive)
8,COc1cccc2c1C(=O)c1c(O)c3c(c(O)c1C2=O)C[C@@](O)(C(=O)CO)C[C@@H]3O[C@H]1C[C@H](N)[C@H](O)[C@H](C)O1,82.1% (active)
9,COC(=O)CSc1nc2c(c(=O)n(C)c(=O)n2C)n1CCC(C)C,-2.98% (inactive)
10,O/N=C/c1ccc(OCC(O)COc2ccc(/C=N/O)cc2)cc1,-5.19% (inactive)
11,Cc1cc(-c2ccccc2)nnc1NCCN1CCOCC1,-7.35% (inactive)
12,CCN(CC)CCN1C(=O)C(=O)/C(=C(/O)c2ccc(F)cc2)C1c1ccncc1 (centres undefined),-7.83% (inactive)
13,Cc1nnc(N2CCCCC2)c2ccccc12,8.14% (inactive)
14,CCc1ccc(NC(=O)CSC2=C(C#N)C(c3ccc4c(c3)OCO4)CC(=O)N2)cc1 (centres undefined),8.25% (inactive)
15,c1ccc2c(c1)[nH]c1c(N3CCN(C4CCCCC4)CC3)ncnc12,37.9% (inactive)
16,Cc1cc(=O)n2[nH]c(N3C(=O)CCC3=O)nc2n1,1.01% (inactive)
17,CN(C)CCCN1c2ccccc2CCc2ccc(Cl)cc21,85.6% (active)
18,O=C1C(=O)N(Cc2cccnc2)C(c2ccccn2)/C1=C(/O)c1ccc(F)cc1 (centres undefined),1.96% (inactive)
19,COC(=O)c1cc(=O)n2c(-c3ccc(OC)cc3)csc2n1,-0.07% (inactive)
20,CC(C)NCC(O)COc1ccc(CCOCC2CC2)cc1 (centres undefined),-0.79% (inactive)
21,CCCCc1oc2ccccc2c1C(=O)c1cc(I)c(OCCN(CC)CC)c(I)c1,83.4% (active)
22,O=C(CNC1C(=O)Nc2ccccc21)Sc1ccccc1 (centres undefined),-5.29% (inactive)
23,COC(=O)c1cccc(Nc2cc(C)nc(-c3ccccc3O)n2)c1,17.6% (inactive)
24,OC1(C2(O)CC(c3ccccc3)ON2)CCCCC1 (centres undefined),19.6% (inactive)
25,COc1cc(=O)[nH]c(=O)n1CC(=O)c1ccccc1,-1.03% (inactive)
26,CCCc1cc(=O)oc2c(CN3CCN(C)CC3)c(O)c(Cl)cc12,1.1% (inactive)

row,Compound,growth inhibition
1,Cn1c(=O)c2c(nc(NCc3ccc4c(c3)OCO4)n2Cc2ccc(F)cc2)n(C)c1=O,74.4% (active)
2,Cc1cc(C)n2c3c(c(C#N)c2n1)CC(C)(C)OC3,5.01% (inactive)
3,COc1ccc(C(=O)c2ccc(N3CCOCC3)cc2)c(OC)c1,44.9% (inactive)
4,Clc1ccc(-n2ncc3c(NCc4ccco4)ncnc32)cc1,51.6% (active)
5,CCc1cc2c(=O)c(-c3nc4ccccc4[nH]3)coc2cc1OC(=O)N1CCOCC1,-4.96% (inactive)
6,O=c1c(O)c(-c2ccc(O)cc2O)oc2cc(O)cc(O)c12,4.21% (inactive)
7,CCC(C(=O)Nc1nccs1)(C(F)(F)F)C(F)(F)F,12.8% (inactive)
8,CC(C)CC(=O)Nc1ccccc1N1CCCC1,3.4% (inactive)
9,CCOC(=O)c1[nH]c2ccc(Br)cc2c1NC(=O)CNC,15.7% (inactive)
10,Cc1cc(=O)oc(C)c1C(=O)N1CCN(Cc2ccc3c(c2)OCO3)CC1,8.78% (inactive)
11,CCCCOC(=O)CSC1=C(C#N)C(c2ccccc2OC)C(C#N)C(=O)N1 (centres undefined),6.07% (inactive)
12,COc1ccc2[nH]c3c(N4CCN(Cc5ccc6c(c5)OCO6)CC4)ncnc3c2c1,76.3% (active)
13,COCCCNC(=O)c1c(N)n(/N=C/c2cccs2)c2nc3ccccc3nc12,17% (inactive)
14,Cc1cc(C)n(S(=O)(=O)/C=C/c2ccccc2)n1,68.5% (active)
15,c1ccc(SCc2nc3ccccc3[nH]2)nc1,6.85% (inactive)
16,COCCCNc1nc2c(c(=O)[nH]c(=O)n2C)n1CC(O)COc1ccccc1 (centres undefined),13.7% (inactive)
17,Cc1ccc(C(=O)C2=C(O)C(=O)N(c3ncccn3)C2c2ccc(Cl)cc2)o1 (centres undefined),-6.83% (inactive)
18,COc1ccc2[nH]c(C)c(C(=O)CN3CCOCC3)c2c1,-6.74% (inactive)
19,COC(=O)c1[nH]c2cc(OC)ccc2c1NC(=O)CN1CCN(c2cccc(C)c2)C(C)C1 (centres undefined),68% (active)
20,COc1ccc(/C=N/n2cncn2)cc1COc1ccc(NC(C)=O)cc1,5.25% (inactive)
21,CN(CC(O)COc1ccc(OCC(O)CN(C)C2CCCCC2)cc1)C1CCCCC1 (centres undefined),50.1% (active)
22,CNS(=O)(=O)c1cccc2nsnc12,-11.4% (inactive)
23,Nc1nc(N)c2nc(-c3ccccc3)c(N)nc2n1,82.4% (active)
24,Cc1c(/C(O)=C2\C(=O)C(=O)N(CCN(C)C)C2c2cccs2)cnn1-c1ccccc1 (centres undefined),0.12% (inactive)
25,N#CC(C(=O)Nc1ccc(Cl)c(Cl)c1)=C1Nc2ccccc2N1,38.8% (inactive)
26,COc1ccc(OC)c(C2C(C#N)=C(N)Oc3cc(C)[nH]c(=O)c32)c1 (centres undefined),3.98% (inactive)

row,Compound,growth inhibition
1,CCCCN(CCCC)c1nc2ccccc2nc1C(C#N)C(=O)NCCCOC (centres undefined),9.29% (inactive)
2,COc1ccc(-c2cc(=O)[nH]c(=O)[nH]2)cc1,1.67% (inactive)
3,CC(C(=O)N(C)C)N(C#N)c1nc(N(C)C)nc(N(C)C)n1 (centres undefined),3.51% (inactive)
4,CCOc1cccc(-c2nnc3sc(COc4ccccc4)nn23)c1,3.57% (inactive)
5,CN1CCN(CCCCC(=O)c2ccccc2)CC1,6% (inactive)
6,CCOC(=O)CSc1nc(N)c2c3c(sc2n1)CCCC3,-5.16% (inactive)
7,COc1cccc(Cn2c(NCc3ccco3)nc3c2c(=O)n(C)c(=O)n3C)c1,51.8% (active)
8,Cc1ccc(-c2nn(CCC(=O)NCC3CCCO3)c(=O)c3ccccc23)cc1 (centres undefined),17.4% (inactive)
9,COc1cccc(N2CCN(C3CC(=O)N(c4cccc(Cl)c4)C3=O)CC2)c1 (centres undefined),4.23% (inactive)
10,Cn1c(N2CCOCC2)nc2c1c(=O)n(Cc1ccc(Cl)c(Cl)c1)c(=O)n2C,36.7% (inactive)
11,Cc1cccc(-n2ncc3c(NCc4ccco4)ncnc32)c1,63% (active)
12,Cc1cccc(C)c1NC(=O)CSCC(=O)c1ccc(O)c(O)c1,76.2% (active)
13,O=C(CC(c1ccc(F)cc1)c1ccco1)N1CCCC1 (centres undefined),7.48% (inactive)
14,Cc1nc(-c2c(-c3ccc(O)cc3O)noc2C(F)(F)F)cs1,41.5% (inactive)
15,CCC(=O)Oc1ccc(C(CC)C(CC)c2ccc(OC(=O)CC)cc2)cc1 (centres undefined),62.3% (active)
16,COc1cc(C2CC(C(F)(F)F)n3ncc(C(=O)O)c3N2)cc(OC)c1OC (centres undefined),2.64% (inactive)
17,COc1ccc2c(c1)[nH]c1c(=O)n(CCN(C)C)cnc12,4.43% (inactive)
18,Cc1cc(OCC(=O)Nn2cnnc2)ccc1Br,4.24% (inactive)
19,C=CCN(CC=C)c1nc2ccccc2nc1C(C#N)C(=O)OC(C)C (centres undefined),23.2% (inactive)
20,C[C@]12CC[C@@H]3c4ccc(O[C@@H]5O[C@H](C(=O)O)[C@@H](O)[C@H](O)[C@H]5O)cc4CC[C@H]3[C@@H]1C[C@@H](O)[C@@H]2O,-8.48% (inactive)
21,N/C(=N\S(=O)(=O)c1ccc(Cl)s1)c1ccccc1,13.5% (inactive)
22,CCCCCn1c2nc3ccccc3nc2c2c(=O)n(CC(C)C)cnc21,-1.51% (inactive)
23,CC(C)C1Cc2c(C#N)c(N)n(C)c(=S)c2CO1 (centres undefined),11.2% (inactive)
24,Nc1cccc(C(=O)O)c1,4.57% (inactive)
25,OC(CCN1CCCC1)(c1ccccc1)C1CCCCC1 (centres undefined),7.22% (inactive)
26,Cc1cc(=O)oc2cc(OCCSCCN3CCOCC3)ccc12,8.74% (inactive)
